Screens as filed in PubChem.
hNpr1 antagonist: antagonists of human natriuretic peptide receptor Npr1 | Potency, µM (series often up to 46.3 µM), most hits filed as inhibitors | P16066 | HEK293 hNpr1 GloSensor cGMP, ANP-stimulated luminescence | actives 1.6% (n = 76,000); calls by dose curve; note: nearly all actives have a fitted effect of over 60% in size
Target sequence (P16066 whole entry, looked up): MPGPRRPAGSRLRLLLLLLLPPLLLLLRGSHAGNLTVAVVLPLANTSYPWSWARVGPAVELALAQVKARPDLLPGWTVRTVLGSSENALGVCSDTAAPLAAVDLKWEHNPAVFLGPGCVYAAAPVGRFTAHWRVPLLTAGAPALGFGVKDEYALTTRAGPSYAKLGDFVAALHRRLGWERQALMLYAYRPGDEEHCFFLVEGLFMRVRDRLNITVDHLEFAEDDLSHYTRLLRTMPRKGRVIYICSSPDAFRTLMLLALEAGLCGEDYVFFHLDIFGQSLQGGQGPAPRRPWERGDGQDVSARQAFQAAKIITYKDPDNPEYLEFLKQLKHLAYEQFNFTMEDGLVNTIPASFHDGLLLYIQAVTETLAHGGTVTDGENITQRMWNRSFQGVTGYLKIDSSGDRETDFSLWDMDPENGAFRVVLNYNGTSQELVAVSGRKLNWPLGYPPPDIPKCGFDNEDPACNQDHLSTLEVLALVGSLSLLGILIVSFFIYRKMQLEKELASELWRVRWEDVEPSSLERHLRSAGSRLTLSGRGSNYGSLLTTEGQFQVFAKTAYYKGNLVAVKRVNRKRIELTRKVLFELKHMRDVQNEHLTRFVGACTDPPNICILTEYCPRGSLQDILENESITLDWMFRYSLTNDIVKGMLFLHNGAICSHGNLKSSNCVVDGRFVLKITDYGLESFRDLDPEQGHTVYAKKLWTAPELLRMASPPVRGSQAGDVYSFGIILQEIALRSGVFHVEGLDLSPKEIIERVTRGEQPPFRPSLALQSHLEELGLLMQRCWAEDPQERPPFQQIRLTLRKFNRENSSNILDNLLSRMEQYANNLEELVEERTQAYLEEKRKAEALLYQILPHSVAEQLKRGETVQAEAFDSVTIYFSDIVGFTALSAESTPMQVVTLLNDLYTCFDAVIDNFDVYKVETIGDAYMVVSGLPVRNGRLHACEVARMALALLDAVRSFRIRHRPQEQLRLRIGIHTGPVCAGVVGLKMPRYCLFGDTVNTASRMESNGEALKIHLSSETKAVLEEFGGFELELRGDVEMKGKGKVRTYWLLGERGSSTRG
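HEK293 cells stably expressing human Npr1 and cGMP GloSensor pGS-40F, loaded 2 h with 2% GloSensor reagent, given compound 30 min at room temperature. Luminescence read before and 20 min after 0.1 nM hNppA.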
NIH3T3 tox: kills NIH 3T3 cells | AID 1345082 | actives 4.3% (n = 94,000) | NIH 3T3 viability, CellTiter-Glo ATP luminescence, 48-72 h | Potency, µM (titrated, usually from 96.7 µM), most hits filed as inhibitors; note: nearly all actives have a fitted effect of over 55% in size
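Cytotoxicity is measured as loss of cellular ATP: NIH 3T3 cells (400/well) are exposed to compound for 48 or 72 hr at 37 °C, then CellTiter-Glo luminescence is imaged after 10 min at room temperature.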
GPT2 inhibitor: blocks human glutamate pyruvate transaminase 2 | Q8TD30 | Potency, µM (titrated, usually from 57.7 µM), usual class: inhibitors | actives 0.25% (n = 100,000) | AID 1671188 | Recombinant GPT2, coupled pyruvate oxidase/HRP Amplex Red fluorescence; note: nearly all actives have a fitted effect of over 60% in size
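Recombinant GPT2 (10ng/uL) with 250uM a-KG and 2mM L-alanine, 30 min at room temperature, in HEPES pH 7.5 buffer. Pyruvate detected by pyruvate oxidase/HRP/Amplex Red fluorescence after 30 min in the dark; AOA (50uM) as positive control.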
HEK cytotox: kills HEK 293 cells | HEK 293 viability, ATP luminescence (CellTiter-Glo), 48-72 h | Potency, µM (titrated, usually from 115 µM), hits mostly inhibitors | actives 6.6% (n = 94,000); note: nearly all actives have a fitted effect of over 60% in size
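Read-out: CellTiter-Glo ATP luminescence. Cells: HEK 293, 250 cells/well. Exposure: 48 or 72 hr, 37 degree Celsius.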
Luciferase inh: inhibitors of firefly (Photinus pyralis) luciferase; P08659; purified P. pyralis luciferase, luminescence, biochemical; Potency, µM (highest dose often 115 µM), hits mostly inhibitors; actives 2.5% (n = 76,000); AID 1347043; note: nearly all actives have a fitted effect of over 65% in size
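Luminescence read by CCD imaging after purified firefly luciferase (10nM final) was added to substrate buffer holding 10uM D-luciferin and 10uM ATP, pH 7.5, pre-dosed with compound.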
Hits are given with their value; - = inactive; ? = inconclusive; . = no result shown; ! = repeats disagree. Most compounds without a hit are left out; they make up all but 10% or so of the library. Unless noted, calls come from the whole dose curve; as a rule, active = well fitted curve in the direction sought with a large enough effect; inconclusive = small, poorly fitted or top-dose-only effect, or another doubt; inactive = no such curve, though single readings can be large; an effect the other way counts as inactive or inconclusive.

SMILES	hNpr1 antagonist	NIH3T3 tox	GPT2 inhibitor	HEK cytotox	Luciferase inh
C[C@@H](NC(=O)C[C@@H]1c2nc(-c3cccnc3)sc2C[C@@H]2[C@](C)(CO)[C@H](O)CC[C@]21C)c1ccccc1	-	20µM	-	?	-
c1ccc(CN2CCC[C@H]2c2nc(-c3ccc(N4CCOCC4)nc3)no2)cc1	-	-	-	89µM	-
C=CCCC(CN1CCCOCC1)Oc1ncc(C)c(N(C)C)n1 (centres undefined)	-	-	-	?	-
COc1cccc(-c2ccc(CN3CCCC(N[S+](=O)([O-])c4c(C)noc4C)C3)cc2)c1 (centres undefined)	.	45µM	-	?	.
O=C1Nc2ccccc2C12CCN(Cc1ccc(F)cc1)C2 (centres undefined)	.	-	-	?	.
O=C1CC(c2ccccc2)N(S(=O)(=O)c2ccccc2)CCCCCCN1 (centres undefined)	-	-	?	-	-
Cc1ccccc1C(=O)N1CCC(n2cc(-c3nc(-c4ccccc4)no3)nn2)CC1	-	-	-	?	-
O=C(O)[C@@H]1[C@H]2C[C@H]3c4[nH]c5ccccc5c4CCN3C[C@@H]2CC[C@@H]1O	.	.	-	.	.
COCCn1c(=O)c(C(=O)N2CCN(C(=O)C3CCCC3)CC2)nc2cccnc21	.	-	-	-	.
O=C(c1ccc(C(F)(F)F)cc1)N1CCC(C(=O)N2CCC(c3nc4ccncc4[nH]3)C2)CC1 (centres undefined)	.	-	-	-	.
CC1(C)C(=O)N(CCOc2ccccc2)[C@H]2CN(c3cccc(C(F)(F)F)c3)C[C@@H]2[S+]1(=O)[O-]	-	11µM	-	18µM	-
O=C(NCc1ccc(C(F)(F)F)cc1)C1CCCN1c1nccc(Nc2ccccc2F)n1 (centres undefined)	.	?	-	?	.
CSc1cccc(NC(=O)c2ccc3c(c2)N(C)C2CCCCCN2C3=O)c1 (centres undefined)	-	31.6µM	-	17.8µM	?
Cc1ccc(CCN2CCC3(Cc4ccccc4CN([S+](C)(=O)[O-])C3)C2)cc1 (centres undefined)	.	-	-	?	.
COc1ccc(C(=O)N2CCn3c(nn(-c4ccc(OC)cc4)c3=O)C2)cc1	.	?	-	-	.
COc1cccc(C(=O)N2CCC(N3C[C@H](O)C[C@H]3C(=O)NCc3ccccc3F)CC2)c1	-	-	-	-	-
O=C1Nc2ccccc2CN(Cc2ccc(Cl)cc2)C12CCNCC2	-	14µM	?	20µM	-
O=C(Nc1cccc(Cl)c1)c1ccc2oc(-c3ccccn3)nc2c1	.	-	-	?	.
Cc1ccc(CN2CCOC[C@H]2c2ncc(C(C)(C)C)[nH]2)cc1	-	100µM	-	112µM	-
CN1C(=O)CC[C@]2(C(=O)NCc3cccc(C(F)(F)F)c3)CCCC[C@@H]12	-	-	-	-	-
COc1ccc2c(c1)CN(CC=C(C)C)C(=O)CCN2CC(C)(C)O	.	-	.	?	.
COc1ccc(-c2cc(N3CCCN(C(=O)c4cccc(F)c4)CC3)n[nH]2)cc1	-	-	-	?	-
O=C(NCC(=O)N1CCCCC1)c1ccc(-c2cnc3ccccc3c2)cc1	.	?	-	44.7µM	.
O=C(C1CCCN1Cc1ccc(-c2cncnc2)cc1)N1CCC(Cc2ccccc2)CC1 (centres undefined)	.	?	-	?	.
Cc1nn(-c2ccc(C(C)(C)C)cc2)c(C)c1[C@@H]1C=C[C@@H](NC(=O)CCC(=O)O)C1	-	-	-	?	20µM
SMILES	hNpr1 antagonist	NIH3T3 tox	GPT2 inhibitor	HEK cytotox	Luciferase inh
COCCCNC(=O)[C@@H]1Cc2cn(Cc3nccn3C)c3cccc(c23)[C@H](CC(C)C)N1	-	-	?	?	-
COc1cccc(CNC(=O)N2CC(c3noc(-c4ccncc4)n3)C2)c1	-	-	-	-	-
COc1ccccc1-c1[nH]nc2ncc(-c3ccnc(C)c3)nc12	-	?	-	?	-
CC(=O)Nc1cccc(-c2n[nH]c3c2CC(=O)N(CCOc2ccccc2)C3)c1	-	35.5µM	-	?	-
CCn1ccc(C(=O)NC2CCCN(c3cc(-c4ccc(Cl)cc4)[nH]n3)C2)n1 (centres undefined)	-	?	-	?	35.5µM
CCC1=C(C(=O)OC)C(c2ccc(C)cc2C)N2C(CC(=O)Nc3ccc(OC)cc3)=CSC2=N1 (centres undefined)	-	?	-	45µM	-
COc1ccc(-c2cc(-c3cccc(NC(C)=O)c3)cn3cncc23)cc1	-	?	-	?	?
O=C(NC1CCN(Cc2ccc(-c3ccsc3)cc2)C1)c1ccccn1 (centres undefined)	.	?	-	?	.
CC1CCN(c2ccc(CNC(=O)c3ccc4c(c3)C(O)CCCCCN4C)cc2)CC1 (centres undefined)	-	39.8µM	-	?	-
COc1cccc(-c2cc(-c3c(C)noc3C)c3cncn3c2)c1OC	-	?	-	79µM	-
CC(C)c1noc(C2Cc3ccccc3N2C(=O)NC2CCCC2)n1 (centres undefined)	-	32µM	-	-	-
O=C(Cc1ccc(Cl)cc1)N1CCC2(CC1)CC(O)CCO2 (centres undefined)	-	-	-	-	?
Oc1cccc(Nc2cnc3ccc(-c4ccc(F)cc4)nn23)c1	-	?	-	?	20µM
CCCc1nc(-c2nc(C3CCOC3)no2)cs1 (centres undefined)	-	-	-	-	28.2µM
Cc1cc(Cn2cc3c4c(cccc42)[C@H](CC(C)C)N[C@H](C(=O)NCc2nccs2)C3)no1	-	?	-	22.4µM	-
CC(=O)Nc1ccc(CN(C)Cc2ccccc2C(F)(F)F)cc1	-	?	-	89.1µM	-
CCOC(=O)[C@@H]1[C@@H](O)C(=O)N(C)C12CCN(C(=O)OCC)CC2	.	-	.	?	.
O=C(c1ccccc1)N1CCCC(C(=O)N2CCC(N3CCOCC3=O)CC2)C1 (centres undefined)	.	-	-	-	.
COC(=O)[C@@H]1Cc2ncn(Cc3ccc(Cl)cc3)c2CN1CCCc1ccccc1	?	-	-	25µM	-
COc1cccc(-c2ncc3c(n2)OCCN(c2cccc(C(F)(F)F)c2)C3=O)c1	-	?	-	?	2µM
c1cnc2nc(-c3c[nH]c4ccccc34)[nH]c2c1	-	?	-	?	45µM
COCCOC1CN(C2CCN(Cc3ccc(F)c(F)c3)CC2)C12CCCCC2 (centres undefined)	-	?	-	?	-
O=C1Nc2ccccc2CN(Cc2ccc(Cl)cc2)C12CCNC2 (centres undefined)	.	?	-	50.1µM	.
O=C(NCc1ccc(Cl)cc1)C1CCCN(c2ccnc3ccnn23)C1 (centres undefined)	.	?	-	50.1µM	.
CCN1C(=O)C2(CCN(S(=O)(=O)c3cc(F)ccc3C)CC2)c2ccccc21	-	-	-	-	-
COc1cc(NC(=O)c2ccc3c(c2)N(C)C2CCCCN2C3=O)cc(OC)c1OC (centres undefined)	-	31.6µM	-	?	-
CC1=C[C@@H](CNC(=O)CCCC(=O)O)[C@H](C(C)C)C[C@H]1Cc1nc2ccc(Cl)cc2[nH]1	-	-	-	-	-
CCn1c2c(c(=O)n1Cc1ccccc1)CCN(C(=O)c1cccnc1)C2	-	50µM	-	-	-
